Among all 2,100 compounds or so, about 650 (31%) were called active. About 16% were inconclusive and are not listed. Calls come from the whole dose curve; as a rule, active = well fitted inhibition curve with a large enough effect; inconclusive = small, poorly fitted or top-dose-only effect; inactive = flat fitted curve, though single readings scatter. The list shows a part of the results. Entries that show only a call come without a potency.
test: qHTS for inhibitors of Vif-A3G interactions: Cherry picks; conditions: HeLa A3G-eYFP + Vif (tagged APOBEC3G with the HIV-1 protein that degrades it), 24 h; Potency: eYFP fluorescence increase; series mostly up to 36.9 µM; note: nearly all actives have a fitted effect of over 80% in size
Summary of the method: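 HeLa cells stably expressing A3G-eYFP and Vif, cultured overnight then exposed to compounds at several concentrations for 24 hours at 37 C, 5% CO2; cellular yellow fluorescence (488 nm ex, 500-530 nm em) imaged on Acumen, MG132 positive control.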
Potency is the fitted concentration of half-maximal effect.

Row | Compound | Potency
1 | CCOCCCNC(=O)/C(C#N)=C/c1ccc([N+](=O)[O-])o1 | 20.6 µM (active)
2 | CC[n+]1ccc(/C=C2\Sc3ccccc3N2CCCS(=O)(=O)[O-])c2ccccc21 | 20.6 µM (active)
3 | Cn1nnnc1SCCNCc1cc(Br)ccc1OCc1ccccc1Cl | inactive
4 | O=C(c1ccccc1)c1c2c(cc3sc4ccccc4[n+]13)-c1cccc3cccc-2c13 | inactive
5 | OCC[n+]1ccc(/C=C/c2c[nH]c3ccccc23)cc1 | 10.3 µM (active)
6 | CCOc1ccccc1C(=O)Nc1c(C(=O)Nc2ccc(F)cc2)oc2ccccc12 | inactive
7 | Cc1cc(/C=C/c2ccnc3ccccc23)ccc1N(C)C | 20.6 µM (active)
8 | COc1cc(/C=C/C(C)=NNc2ccccc2)ccc1O | inactive
9 | CCCN1CCC(=NNc2ccc(S(=O)(=O)N3CCOCC3)cc2[N+](=O)[O-])CC1 | inactive
10 | Cc1cc(C)nc(-n2nc(C)cc2NC(=O)c2ccc(F)cc2F)n1 | inactive
11 | COc1cc(C(=O)Nc2nnc(Cc3ccccc3)s2)cc(OC)c1OC | inactive
12 | CC(C)n1cc(NC(=O)c2cc(-c3ccccc3)on2)cn1 | inactive
13 | CCn1c(SCC(=O)Nc2cccc(O)c2)nc2c1c(=O)n(C)c(=O)n2C | inactive
14 | CCOc1cc(/C=C/C(=O)c2ccc(OC)c(CN3CCOCC3)c2)cc(Br)c1O | 18.4 µM (active)
15 | CC(C)=CCn1c2ccc(NC(=O)NCc3ccc(F)cc3)cc2c(=O)n1C | inactive
16 | CO/N=C\CC(=O)Nc1ccc(Cl)c(Cl)c1 | inactive
17 | CCc1ccc(C2=NN(S(C)(=O)=O)C(c3cccs3)C2)cc1 (stereo unspecified) | 25 µM (active)
18 | COc1ccccc1/C=N/NC(=S)Nc1cccnc1 | inactive
19 | COc1ccccc1OCC(=O)N/N=C/C=C/c1ccc([N+](=O)[O-])o1 | 16.4 µM (active)
20 | c1ccc(N=Nc2ccc3cccccc2-3)cc1 | inactive
21 | COc1ccc2c(Cl)c(C(=O)N/N=C3\CCCC(=O)C3)sc2c1 | 17.7 µM (active)
22 | COc1ccc(C(=O)c2sc3nc(-c4ccc(C)cc4)cc(C(F)(F)F)c3c2N)cc1 | 2.06 µM (active)
23 | COc1ccc(OC)c(C2CC(=O)c3c([nH]c(C(=O)OCC4CCCO4)c3C)C2)c1 (stereo unspecified) | inactive
24 | FC(F)(F)c1ccccc1NC(=S)NN=C1CCCCCC1 | inactive

Row | Compound | Potency
25 | CCOc1cc(/C=C2\CCC/C(=C\c3cc(Cl)c(O)c(OCC)c3)C2=O)cc(Cl)c1O | 12.5 µM (active)
26 | O=C(OCC12CC3CC(CC(C3)C1)C2)c1ccc(NCc2cc(O)ccc2O)cc1 | inactive
27 | COc1cc(OC)c(OC)cc1/C=C1\Oc2cc(OCC(=O)N3Cc4ccccc4C[C@H]3C(=O)O)ccc2C1=O | 4.11 µM (active)
28 | CCCN1C(=O)C(Cc2nc3ccccc3c(=O)n2CC)c2cc(Br)ccc21 (stereo unspecified) | inactive
29 | O=C1[C@@H]2[C@@H](CN3CN(c4ccccc4)N=C(c4ccccc4)[C@@]23c2ccccc2)C(=O)N1c1ccccc1 | inactive
30 | N#CC1=C(N)Oc2cc(N)ccc2C1c1cccc(F)c1 (stereo unspecified) | inactive
31 | O=[N+]([O-])c1ccc(N/N=C/c2c[nH]c3ccccc23)cc1 | 11.6 µM (active)
32 | Oc1sc(C=Nc2ccccc2)c2ccccc12 | 16.4 µM (active)
33 | COc1ccc(S(=O)(=O)NN(C)c2nc(C(F)(F)F)nc3ccccc23)cc1 | inactive
34 | COc1ccc(NC(=O)c2sc3nc4c(cc3c2N)CN(Cc2ccccc2)CC4)c(OC)c1 | 18.4 µM (active)
35 | N#C/C(=C\c1ccc(Cl)cc1)c1nc2ncccc2[nH]1 | inactive
36 | CCSc1nnc(-c2sc3nnc(-c4ccccc4)c(-c4ccccc4)c3c2N)o1 | 10.3 µM (active)
37 | COc1ccc(OC)c(Nc2nc(-c3ccncc3)nc3ccccc23)c1 | inactive
38 | Cc1cccc(N2CCN(C(=O)c3cccc(N4CCCC4=O)c3)C(C)C2)c1 (stereo unspecified) | inactive
39 | COc1ccc(/C=N\NC(=O)c2cc3c(ccc4ccccc43)o2)cc1O | inactive
40 | CCOC(=O)c1[nH]c(C)c(C(=O)Nc2ccc(C)cc2C)c1C | inactive
41 | O=C(COc1ccccc1)NC(=S)Nc1cccc2c(O)cccc12 | inactive
42 | Cc1ccc(/C=N/NC(=O)CCCOc2ccc(Cl)cc2Cl)cc1 | inactive
43 | Cc1ccc(NC(=O)c2c(C)nc3sc(C(=O)NC4CCCC4)c(N)c3c2-c2ccco2)c(C)c1 | 20.6 µM (active)
44 | COCCCN(C(C)=O)c1nc(-c2ccc(OC)cc2)cs1 | inactive
45 | O=C(NNc1ncc(C(F)(F)F)cc1Cl)c1c(Cl)cccc1Cl | inactive
46 | N#Cc1ccc(-c2cccs2)nc1SCc1c(F)cccc1Cl | inactive
47 | Cc1c(CCCl)c(Cl)n2c(nc3ccccc32)c1C#N | inactive
48 | O=C1/C(=C/c2ccccc2)CN(C(=O)CCN2CCOCC2)C/C1=C\c1ccccc1 | inactive

Row | Compound | Potency
49 | COc1ccc2c(c1)c1nc3ccccc3nc1n2CC(=O)OC(C)C | 3.66 µM (active)
50 | CCOC(=O)c1cc2n(c1/N=C/N(C)C)-c1ccccc1C2=O | 20.6 µM (active)
51 | CN(C)c1ccc(C=Cc2nccc3ccccc23)cc1 | 17.7 µM (active)
52 | Cc1ccc(C=Nc2ccccc2C(N)=O)s1 | inactive
53 | N#C/C(=C\c1ccc(-c2ccc(C(=O)O)cc2)o1)c1nc2ccccc2[nH]1 | 4.61 µM (active)
54 | Cc1cc(N/N=C/c2ccc(O)cc2O)nc(-n2nc(C)cc2C)n1 | inactive
55 | CCCCn1c(N)c(N(Cc2ccccc2OC)C(=O)c2ccc([N+](=O)[O-])s2)c(=O)[nH]c1=O | inactive
56 | Cc1ccc(C(=O)NN(C)c2nc3ccccc3nc2C(F)(F)F)cc1 | inactive
57 | COCCCNC(=S)N/N=C/c1cccc(OC)c1O | inactive
58 | Cn1cc(/C=C2\SC(=O)N(c3ccccc3)C2=O)c2ccccc21 | 20.6 µM (active)
59 | Cc1ccccc1NC(=O)CSc1nc2cc3c(cc2cc1C)CCC3 | inactive
60 | CN(C)c1ccc(/C=C/c2cc(N(C)C)nc3ccccc23)cc1 | 13 µM (active)
61 | CCOC(=O)/C=c1\s/c(=C\c2ccccc2C)c(=O)n1CC(=O)NCc1ccc2c(c1)OCO2 | 15.8 µM (active)
62 | CCOc1cccc(-n2nnnc2-c2ccc(OC)cc2)c1 | inactive
63 | COCCNC(=S)N/N=C(\C)c1ccc(OC(F)F)cc1 | inactive
64 | CC(C)(C)OC(=O)NCc1ccc(NC(=O)c2nc[nH]c2C(=O)NCCCNC(=O)c2[nH]cnc2C(=O)Nc2ccc(CNC(=O)OC(C)(C)C)cc2)cc1 | inactive
65 | CCCN(CCC)c1ccc(/C=C/c2ccnc3ccccc23)cc1 | 20.6 µM (active)
66 | CSCC[C@H](NC(=O)[C@H](Cc1ccccc1)n1c(=O)[nH]c2ccccc2c1=O)C(=O)N1CCC[C@@H]1C(=O)O | inactive
67 | Nc1ccc(/C=C/c2cc(Cl)nc3ccccc23)cc1 | 20.6 µM (active)
68 | O=C(CC1CC2CCC1C2)Nc1nc(-c2ccccn2)cs1 (stereo unspecified) | inactive
69 | CC(=O)c1cc(NC(=O)c2ccc(Cl)cc2)c(=O)oc1/C=C/N(C)C | 11.2 µM (active)
70 | CCOC(=O)c1c(C)nc2sc(C(=O)Nc3ccc(OC)cc3)c(N)c2c1-c1ccc(OC)cc1 | inactive
71 | COc1ccc(C(=O)N2CCN(c3cccc(Cl)c3)CC2)cc1S(=O)(=O)NC1CC1 | inactive
72 | Cc1cc(C)cc(NC2=NC3(CCCCC3)N=C(N)N2)c1 | inactive

Row | Compound | Potency
73 | CCN(CCCN(C)C)c1ccc(/C=C/c2ccnc3ccccc23)cc1 | 18.4 µM (active)
74 | c1ccc(C2CNCc3c2ccc2ccccc32)cc1 (stereo unspecified) | inactive
75 | O=C(NCc1ccc2c(c1)OCO2)c1cc([N+](=O)[O-])ccc1N1CCOCC1 | inactive
76 | C[n+]1ccc(/C=C/c2c[nH]c3ccc(F)cc23)cc1 | 14.6 µM (active)
77 | CCOc1ccc(-n2nnnc2SCC(=O)c2ccccc2)cc1 | inactive
78 | COc1cccc(N2CCN(Cc3nc4scc(-c5ccccc5)c4c(=O)[nH]3)CC2)c1 | inactive
79 | COc1cc2nc(/C=C/c3ccc(N(C)C)cc3)sc2cc1SC | 16.4 µM (active)
80 | CCOCCC(=O)Nc1ccc2c(c1)c(=O)n(C)n2C/C=C/c1ccccc1 | inactive
81 | Fc1cccc(F)c1/C=N/NC(=S)Nc1cccnc1 | inactive
82 | COc1ccccc1C(=O)Nc1ccc2c(c1)CN(C(=O)CSC)CC2 | inactive
83 | O=C(NCc1ccco1)C1Cc2c(-c3cccc(F)c3)ccnc2O1 (stereo unspecified) | inactive
84 | COc1ccc(S(=O)(=O)Nc2cccc(-c3ccc4nncn4n3)c2)cc1F | inactive
85 | COc1cc(C(=O)N/N=C/c2ccccn2)cc(OC)c1OC | inactive
86 | COc1ccc(-c2cc(NC=O)c3ncc(-c4cccc(C(F)(F)F)c4)n3c2)cc1OC | inactive
87 | CCOc1ccc(-c2cc(C(=O)N/N=C(\C)c3cccnc3)c3ccccc3n2)cc1 | inactive
88 | COC(=O)[C@@H]1Cc2c([nH]c3ccccc23)C(C)(C)N1C(=O)CCl | inactive
89 | Cc1cc(C)n(S(=O)(=O)/C=C/c2ccccc2)n1 | inactive
90 | CCOC(=O)Nc1ccc2nc(-c3cscn3)[nH]c2c1 | inactive
91 | COc1cc(C2Sc3ccccc3NC3=C2C(=O)OC3)cc(OC)c1OC (stereo unspecified) | inactive
92 | O=C(N/N=C/c1cccc2ccccc12)c1cc2ccccc2o1 | inactive
93 | CCOc1cc(-c2nnc(SCC(=O)NCc3ccccc3)nc2-c2ccc(OC)c(OCC)c2)ccc1OC | inactive
94 | COc1ccc(NC(=O)N(Cc2cc3ccc(OC)cc3[nH]c2=O)CC2CCCO2)cc1 (stereo unspecified) | inactive
95 | CC(=O)c1cccc(-c2ccnc3c2CC(C(=O)Nc2cccc(NS(C)(=O)=O)c2)O3)c1 (stereo unspecified) | inactive
96 | Nc1ccc2nc(-c3ccccc3)c(-c3ccccc3)nc2c1 | inactive

From PubChem BioAssay AID651812 (National Center for Advancing Translational Sciences (NCATS), 2012)
